Experimental data as given in paper PMC5540273 (PLoS ONE, 2017).

Legend:
Settings in all cases: concentration: 1 μM, replicates: in singlicate; n = 1
SGK2 = tested on: SGK2
SGK3 = tested on: SGK3
SGK = tested on: SGK
SIK2 = tested on: SIK2
SIK = tested on: SIK
SLK = tested on: SLK
SNARK = tested on: T1, SNARK
T1 construct: gene NUAK2

SNRK = tested on: SNRK
SRC = tested on: SRC
SRMS = tested on: SRMS
SRPK1 = tested on: SRPK1
SRPK2 = tested on: SRPK2
SRPK3 = tested on: SRPK3
STK16 = tested on: STK16
STK33 = tested on: STK33
STK35 = tested on: STK35
STK36 = tested on: STK36
STK39 = tested on: STK39
SYK = tested on: SYK
SgK110 = tested on: SgK110
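Note: KINOMEscan kinase panel screen.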

SMILES	%Inh (SGK2)	%Inh (SGK3)	%Inh (SGK)	%Inh (SIK2)	%Inh (SIK)	%Inh (SLK)	%Inh (SNARK)	%Inh (SNRK)	%Inh (SRC)	%Inh (SRMS)	%Inh (SRPK1)	%Inh (SRPK2)	%Inh (SRPK3)	%Inh (STK16)	%Inh (STK33)	%Inh (STK35)	%Inh (STK36)	%Inh (STK39)	%Inh (SYK)	%Inh (SgK110)
Nc1nc(N)c2nc(-c3ccccc3)[nH]c2n1 [SKF-12778]	18%	7%	15%	22%	17%	21%	19%	0%	19%	0%	37%	0%	22%	1%	19%	5%	0%	11%	43%	0%
O=C(Nc1n[nH]c2nc(-c3ccccc3)c(Br)cc12)C1CC1 [SB-708998]	0%	0%	5%	0%	5%	20%	4%	18%	4%	0%	36%	0%	17%	0%	14%	0%	38%	4%	13%	13%
COc1ccc(-n2cnc3c(N)ncnc32)cc1 [SKF-97236]	6%	11%	0%	14%	0%	11%	24%	0%	0%	0%	28%	0%	15%	38%	20%	0%	0%	0%	18%	0%
Cc1cc(Nc2nc(-c3cccc(C)n3)nc3ccccc23)ccn1 [GW872411]	0%	0%	0%	23%	0%	0%	0%	0%	0%	13%	0%	0%	13%	0%	0%	3%	0%	0%	0%	0%
O=C(NCc1cccs1)c1cc(C(=O)c2c(Cl)cccc2Cl)c[nH]1 [GW823670]	0%	0%	0%	4%	4%	9%	0%	0%	0%	15%	0%	0%	0%	0%	0%	0%	10%	0%	6%	14%
CN1C(=O)C(Nc2ccccc2)=C(c2ccccc2)C1=O [SB-300079]	0%	11%	7%	7%	3%	0%	12%	0%	0%	21%	0%	0%	0%	0%	9%	0%	0%	0%	3%	0%
COc1cc(Nc2nccc(N3CCC(NC(=O)C4COc5ccccc5O4)C3)n2)cc(OC)c1OC (stereo not shown) [GSK1379761]	0%	0%	17%	0%	0%	17%	23%	0%	53%	11%	65%	70%	0%	70%	4%	13%	40%	0%	44%	0%
COc1cc2nccc(Nc3cccc(Oc4ccccc4)c3)c2cc1OC.Cl [GW284543]	0%	0%	37%	0%	0%	21%	0%	0%	7%	55%	65%	0%	0%	0%	0%	0%	0%	1%	37%	0%
COc1cccc(C2=C(N(C)c3ccccc3)C(=O)NC2=O)c1 [SB-334865]	0%	3%	0%	0%	0%	13%	0%	0%	0%	0%	0%	7%	0%	22%	0%	0%	0%	7%	9%	0%
O=C(Nc1n[nH]c2cc(-c3ccccc3F)ccc12)C1CC1 [SB-733371]	11%	12%	5%	5%	0%	1%	1%	0%	0%	14%	10%	0%	38%	0%	0%	11%	0%	2%	17%	0%
Nc1ncnc2c1ncn2-c1ccc(Cl)cc1 [AH2635]	0%	0%	0%	0%	3%	20%	0%	0%	0%	0%	0%	13%	0%	3%	0%	0%	0%	0%	31%	0%
